# Results reported in PubChem BioAssay.
# “And” between values parts separate entries of the source, which are not always exact repeats. Equal entries are not always repeated. Inconclusive results are not listed. The source made the active and inactive calls. Unless noted, no stated cut-off is given here; in the data, active means inhibition above about 80%; inactive means the rest.
# Experiments:
# [1] = viability loss in pontine glioma line – cell-based, SU-DIPG-XIII, MIPE5.0, CellTiter-Glo, qHTS, dose response (AID 1347064; cut-off not given, nearly all actives have AC50 up to about 23 µM;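 on AC50: cells exposed to compound for 48 hours before the viability read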); settings: CellTiter-Glo ATP luminescence
# [2] = growth inhibition, single agents and combos, CRL2098, cell-based, BGB or cisplatin IC20 combos, synergistic combos for chromothripsis tumors (AID 1671454); settings: CRL2098 osteosarcoma cells, drug combinations, stronger effect = higher value;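 further: cells exposed for 96 h before readout; 0% = vehicle DMSO and 100% = killing by high DMSO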
# [3] = growth inhibition, single agents and combos, HD-MB03, cell-based, BGB or cisplatin IC20 combos, synergistic combos for chromothripsis tumors (AID 1671455; in the data active means inhibition above about 83%;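 further: 0% = vehicle DMSO and 100% = high DMSO as cytotoxic control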); settings: HD-MB03 medulloblastoma cells, stronger effect = higher value
# [4] = growth inhibition, single agents and combos, UWB1.289, cell-based, BGB or cisplatin combos, synergistic combos for chromothripsis tumors (AID 1671456); settings: UWB1.289 ovarian carcinoma cells, stronger effect = higher value;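 further: cells exposed to compound for four days; 0% = vehicle DMSO and 100% = killing by high DMSO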
# [5] = growth inhibition, single agents and combos, LFS_MB_2R, cell-based, cisplatin combos, synergistic combos for chromothripsis tumors (AID 1671457); settings: LFS_MB_2R medulloblastoma cells, stronger effect = higher value;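 further: cells exposed to compound for four days before readout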
# [6] = UWB1.289_BRCA1 ovarian cancer growth, cell-based, BGB or cisplatin combinations (AID 1671459); settings: UWB1.289 BRCA1 ovarian carcinoma, drug combinations, stronger effect = higher value
# [7] = drug combination toxicity in non-malignant astrocytes – cell-based, BGB or cisplatin IC20 combos, cytotoxicity control for chromothriptic childhood tumor combination screen (AID 1671460); settings: Human astrocytes, viability inhibition, drug combinations, at 0.5 µM, stronger effect = higher value;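 further: cells exposed to compounds for 96 hours before viability readout; 0% = vehicle and 100% = killing control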
# [8] = P. berghei load reduction in hepatocytes – cell-based, HepG2, luciferase luminescence, HepG2 viability, primary screen (AID 624349; in the data active means parasite load remaining mostly below about 12%, no sharp cut-off; inactive means mostly above about 10%;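 further: 100% = mean of DMSO negative control wells on the same plate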); settings: P. berghei liver stage in HepG2, luciferase luminescence, concentration not given here; parasite load remaining: stronger effect = lower value; viability: measured here: HepG2 viability without parasites
# [9] = target: NAD(+) hydrolase SARM1 (Homo sapiens) (UniProt Q6SZW1); assay: blocking NAD cleavage by SARM1 SAM-TIR – cell lysate, NAD-Glo luminescence (AID 1508614;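 active means compound whose remaining NAD level is above about 45 nM, limit read from the data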); settings: SAM-TIR HEK293T lysate NADase, at 1 µM, stronger effect = higher value
# Sequence of NAD(+) hydrolase SARM1 (Homo sapiens) (Q6SZW1 whole entry, looked up): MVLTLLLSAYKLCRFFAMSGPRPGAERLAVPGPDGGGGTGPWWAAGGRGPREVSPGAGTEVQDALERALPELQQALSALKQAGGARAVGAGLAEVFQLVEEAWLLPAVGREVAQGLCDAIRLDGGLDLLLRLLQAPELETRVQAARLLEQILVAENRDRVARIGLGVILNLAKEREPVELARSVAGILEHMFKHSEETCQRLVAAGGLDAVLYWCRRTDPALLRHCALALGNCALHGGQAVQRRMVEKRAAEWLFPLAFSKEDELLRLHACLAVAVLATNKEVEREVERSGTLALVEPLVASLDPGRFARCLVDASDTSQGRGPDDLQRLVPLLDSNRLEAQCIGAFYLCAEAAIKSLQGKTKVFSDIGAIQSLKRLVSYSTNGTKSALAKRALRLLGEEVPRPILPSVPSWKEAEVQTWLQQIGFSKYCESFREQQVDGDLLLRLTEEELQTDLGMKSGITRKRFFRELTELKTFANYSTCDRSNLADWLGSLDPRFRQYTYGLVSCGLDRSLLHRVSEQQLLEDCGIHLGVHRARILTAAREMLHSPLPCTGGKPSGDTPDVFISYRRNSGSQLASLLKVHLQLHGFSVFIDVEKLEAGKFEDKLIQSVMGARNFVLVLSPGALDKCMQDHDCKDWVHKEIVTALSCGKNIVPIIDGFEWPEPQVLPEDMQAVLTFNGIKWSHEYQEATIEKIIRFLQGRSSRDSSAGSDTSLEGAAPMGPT
# [10] = galactose survival enhancers in mitochondrial complex I cybrids – cell-based, galactose medium, ATP luminescence, primary screen (AID 1645843;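 active means z-score of at least 1.8 in each of two replicates, scored against plate mean and spread of sample wells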;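 further: positive z means more ATP and so rescue of galactose-driven cybrid death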); settings: complex I mutant cybrid cells, 72 h, stronger effect = higher value
# [11] = test system: Hepatitis C virus NS3 helicase; assay: blockers of NS3h binding to ssDNA – biochemical, fluorescence polarization, LOPAC1280 library, primary screen (AID 687035; in the data active means inhibition above about 37%); settings: Purified HCV NS3 helicase, Cy5-dT15 ssDNA binding fluorescence polarization; stronger effect = higher value; concentration not given here
# [12] = compounds altering Cy5-DNA-NS3h complex signal – biochemical, LOPAC1280, artefact control for HCV NS3 helicase inhibitor project (AID 687037; call rule not given here); settings: Cy5-DNA-NS3h complex fluorescence interference counterscreen
# [13] = blockers of cellular phospholipid synthesis – cell-based, LOPAC library, screen 4, primary screen (AID 1347384; call rule not given here); settings: animal cells, phospholipid biosynthesis inhibition screen; at 10 µM
# [14] = chitosan synthesis blockers in C. neoformans – flow cytometry, Cibacron Brilliant Red staining (AID 1347148; call rule not given here;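 further: compound exposure lasted three days at 37 degrees C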); settings: Cryptococcus neoformans chitosan, stronger effect = lower value; at 10 µM unless noted
# [15] = compounds altering circadian rhythm period length – cell-based, LOPAC library, luminescence reporter (AID 2774; call rule not given here;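 further: values are relative to mean of DMSO wells on each plate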); settings: circadian reporter cells, at 7 µM, actives lie on both sides
# [16] = target: Mitogen-activated protein kinase 7 (Homo sapiens) (UniProt Q13164); assay: Gal4-ERK5 driven luciferase induction – cell-based, HTS, primary screen (AID 1508626;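 active means luciferase signal above three times the same-plate solvent-only control wells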;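 further: luciferase driven by Gal4-ERK5 fusion binding five Gal4 sites before minimal TATA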); settings: HeLa Gal4-ERK5 transactivation, 18 h, at 5 µM, stronger effect = higher value
# Sequence of Mitogen-activated protein kinase 7 (Homo sapiens) (Q13164 whole entry, looked up, the tested form may be a part): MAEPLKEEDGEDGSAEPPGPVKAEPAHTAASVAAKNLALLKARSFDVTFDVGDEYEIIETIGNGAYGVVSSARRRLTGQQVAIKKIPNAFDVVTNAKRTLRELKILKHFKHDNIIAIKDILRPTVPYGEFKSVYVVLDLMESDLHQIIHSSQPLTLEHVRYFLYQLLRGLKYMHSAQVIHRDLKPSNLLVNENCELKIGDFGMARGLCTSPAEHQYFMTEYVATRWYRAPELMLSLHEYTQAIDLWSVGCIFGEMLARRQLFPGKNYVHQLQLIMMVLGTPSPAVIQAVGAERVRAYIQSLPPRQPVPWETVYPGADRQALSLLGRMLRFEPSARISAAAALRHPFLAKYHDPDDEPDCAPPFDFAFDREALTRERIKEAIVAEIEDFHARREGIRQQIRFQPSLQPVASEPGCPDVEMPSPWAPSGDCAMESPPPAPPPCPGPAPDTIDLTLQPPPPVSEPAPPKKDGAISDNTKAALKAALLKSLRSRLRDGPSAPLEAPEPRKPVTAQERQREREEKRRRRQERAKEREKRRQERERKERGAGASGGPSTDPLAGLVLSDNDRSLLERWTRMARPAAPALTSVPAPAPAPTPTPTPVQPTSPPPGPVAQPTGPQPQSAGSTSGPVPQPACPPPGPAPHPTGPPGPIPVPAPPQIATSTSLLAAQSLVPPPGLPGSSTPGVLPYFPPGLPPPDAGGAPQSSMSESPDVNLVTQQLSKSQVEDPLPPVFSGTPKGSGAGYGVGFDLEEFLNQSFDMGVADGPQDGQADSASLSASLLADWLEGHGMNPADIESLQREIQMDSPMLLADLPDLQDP
# [17] = liver-stage malaria parasite load reduction – cell-based, known kinase inhibitor set, luminescence, hepatoma host viability (AID 624392; call rule not given here;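 further: infected cells incubated roughly two days before readout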); settings: Plasmodium liver stage in hepatoma cells, luciferase luminescence, concentration not given here; liver cell % of control: measured here: host liver cell viability; parasite % of control: stronger effect = lower value
# [18] = measured here: combination with BGB at IC20, at 0.5 µM
# [19] = measured here: combination with cisplatin at IC20, at 0.5 µM
# [20] = measured here: combo with BGB at IC20, at 0.5 µM
# [21] = measured here: combo with cisplatin at IC20, at 0.5 µM
# [22] = measured here: inhibition with BGB combination, at 0.05 µM
# [23] = measured here: inhibition with cisplatin combination, at 0.05 µM
# [24] = measured here: combination with cisplatin, at 0.5 µM
# [25] = measured here: combination with cisplatin, at 5 µM
# [26] = BGB combination, concentration series, at 5 µM
# [27] = cisplatin combination, concentration series, at 5 µM
# [28] = measured here: combo with BGB IC20
# [29] = measured here: combo with cisplatin IC20
smiles,measurement,setting,value
C=C1C[C@@]2(O)O[C@@]3(C[C@H]2C(C)C)[C@@H](C)CC[C@@H]13,outcome,[1],inactive
C/C(=C\C(=O)Nc1ccccc1C(=O)O)c1ccc2ccccc2c1,inhibition,[2]; at 0.5 µM,-36.1% (inactive) and -95.9% (inactive)
same,inhibition,[2]; [18],-28.4% and -70.2%
same,inhibition,[2]; [19],-47.6% and -160%
same,inhibition,[3]; at 0.5 µM,-6.95% (inactive) and -18.5% (inactive)
same,inhibition,[3]; [20],-7.43% and -31.2%
same,inhibition,[3]; [21],-10.4% and -19.6%
same,inhibition,[4]; at 0.5 µM,9.98% (inactive) and -21.6% (inactive)
same,inhibition,[4]; [22],3.22% and -36.6%
same,inhibition,[4]; [23],-9.11% and -30.4%
same,inhibition,[5]; at 0.5 µM,-3.77% (inactive) and -16.3% (inactive)
same,inhibition,[5]; [24],1.51% and -14.7%
same,inhibition,[5]; [25],6.83% and -4.92%
same,inhibition,[6]; [26],-7.61% and -2.79%
same,inhibition,[6]; at 0.5 µM,-8.12% (inactive) and -20.7% (inactive)
same,inhibition,[6]; [27],1.63% and -4.56%
same,inhibition,[7],-12.6% (inactive) and 0.11% (inactive)
same,inhibition,[7]; [28],-9.38% and 5.29%
same,inhibition,[7]; [29],-22.2% and -3.59%
c1nc2nc(Nc3ccc(N4CCOCC4)cc3)nc(NC3CCCCC3)c2[nH]1,parasite load remaining,[8],59.2% (inactive)
same,viability,[8],68.1%
CC(C)(C)OC(=O)N[C@H]1CCCCC/C=C\[C@@H]2C[C@@]2(C(=O)NS(=O)(=O)C2CC2)NC(=O)[C@@H]2C[C@@H](OC(=O)N3Cc4cccc(F)c4C3)CN2C1=O,outcome,[1],inactive
Cc1nc2c([nH]1)CCN(C(=O)c1ccc(NC(=O)c3ccccc3-c3ccccc3)cc1)c1ccccc1-2,outcome,[1],inactive
CC(C)OC(=O)[C@H](C)N[P@](=O)(OC[C@H]1O[C@@H](n2ccc(=O)[nH]c2=O)[C@](C)(F)[C@@H]1O)Oc1ccccc1,inhibition,[2]; at 0.5 µM,-13.4% (inactive)
same,inhibition,[2]; [18],11.7%
same,inhibition,[2]; [19],-20.8%
same,inhibition,[3]; at 0.5 µM,-3.62% (inactive)
same,inhibition,[3]; [20],-1.34%
same,inhibition,[3]; [21],-5.16%
same,inhibition,[4]; at 0.5 µM,0.46% (inactive)
same,inhibition,[4]; [22],-14.4%
same,inhibition,[4]; [23],-6.56%
same,inhibition,[5]; at 0.5 µM,-20% (inactive)
same,inhibition,[5]; [24],-25%
same,inhibition,[5]; [25],-21.1%
same,inhibition,[6]; [26],0.431%
same,inhibition,[6]; at 0.5 µM,-0.57% (inactive)
same,inhibition,[6]; [27],20%
same,inhibition,[7],4.95% (inactive)
same,inhibition,[7]; [28],12%
same,inhibition,[7]; [29],8.21%
C[C@]12C=CC(=O)N[C@@H]1CC[C@@H]1[C@@H]2CC[C@]2(C)[C@@H](C(=O)Nc3cc(C(F)(F)F)ccc3C(F)(F)F)CC[C@@H]12,remaining NAD,[9],10 nM (inactive)
O=C(Nc1ncc(SCCN2CCCC2)s1)[C@]1(c2ccc(S(=O)(=O)C3CC3)cc2)C[C@H]1C1CCCCC1,AC50,[1],16.6 µM (active)
N#CC1(c2cccc(C(=O)Nc3cc(Oc4ccc5nc(NC(=O)C6CC6)sc5n4)ccc3F)c2Cl)CC1,AC50,[1],0.742 µM (active)
O=C(O)CO.[NH2-].[NH2-].[Pt+2],inhibition,[2]; at 0.5 µM,-21.5% (inactive)
same,inhibition,[2]; [18],-45.1%
same,inhibition,[2]; [19],11.3%
same,inhibition,[3]; at 0.5 µM,-6.84% (inactive)
same,inhibition,[3]; [20],-6.51%
same,inhibition,[3]; [21],-6.47%
same,inhibition,[4]; at 0.5 µM,4.06% (inactive)
same,inhibition,[4]; [22],-8.1%
same,inhibition,[4]; [23],-3.04%
same,inhibition,[5]; at 0.5 µM,-20.3% (inactive)
same,inhibition,[5]; [24],-13.9%
same,inhibition,[5]; [25],-30.3%
same,inhibition,[6]; [26],-0.864%
same,inhibition,[6]; at 0.5 µM,-1.6% (inactive)
same,inhibition,[6]; [27],15.4%
same,inhibition,[7],13.7% (inactive)
same,inhibition,[7]; [28],19.5%
same,inhibition,[7]; [29],18.5%
C[N+]1(C)[C@@H]2CC(OC(=O)C(O)(c3cccs3)c3cccs3)C[C@H]1[C@@H]1O[C@@H]12 (stereo not given in full),parasite load remaining,[8],18% (inactive)
same,viability,[8],66.5%
same,z-score,[10],0.685 (inactive)
NC(N)=Nc1nc(CSCCC(N)=NS(N)(=O)=O)cs1,inhibition,[11],-3% (inactive)
same,fluorescence ratio (interference),[12],1 (inactive)
same,outcome,[13],inactive
same,z-score,[10],1.1 (inactive) and 1.27 (inactive)
C/C=C1\C2C=C(C)CC1(N)c1ccc(=O)[nH]c1C2 (stereo not given),fold fluorescence,[14],4.5 [at 206.3 µM] (inactive)
CC1(C)C(=O)N(CCN2CCC(C(=O)c3ccc(F)cc3)CC2)c2ccccc21,period change,[15],0.085 h (inactive)
same,inhibition,[11],-1% (inactive)
same,fluorescence ratio (interference),[12],1 (inactive)
same,outcome,[13],inactive
same,z-score,[10],-1.21 (inactive)
CC(O)C1C(=O)N2C(C(=O)O)=C(SC3CNC(C(=O)N(C)C)C3)C(C)C12 (stereo not given),z-score,[10],0.545 (inactive)
CCCCCCCCCCCCCCCC(=O)OC[C@@H](NC(=O)C(Cl)Cl)[C@H](O)c1ccc([N+](=O)[O-])cc1,remaining NAD,[9],10 nM (inactive)
same,luciferase signal,[16],64 AU (inactive)
Nc1nc2[nH]cc(CCc3ccc(C(=O)N[C@@H](CCC(=O)O)C(=O)O)cc3)c2c(=O)[nH]1,remaining NAD,[9],10 nM (inactive)
CC(C)(Cc1ccc2ccccc2c1)NC[C@@H](O)COc1cccc(Cl)c1C#N,AC50,[1],8.33 µM (active)
COc1cc(Oc2ccnc3cc(OC)c(OC)cc23)ccc1NC(=O)NC(C)c1nccs1 (stereo not given),liver cell % of control,[17],91.8% and 94.8% and 112%
same,parasite % of control,[17],110% (inactive) and 137% (inactive) and 49.5% (inactive)
same,outcome,[1],inactive
Cn1cc(-c2ccc3nnc(C(F)(F)c4ccc5ncccc5c4)n3n2)cn1,liver cell % of control,[17],86.8% and 81.6% and 92.2%
same,parasite % of control,[17],347% (inactive) and 352% (inactive) and 281% (inactive)
